We go through 14 molecules from PubChem BioAssay (EPA / NIEHS).

Assay [1] has as its target Nuclear receptor subfamily 1 group I member 3 (Homo sapiens) (UniProt Q14994). Nature of the assay: ATG_CAR_TRANS: Attagene TRANS-FACTORIAL HepG2 Assay for human Constitutive Androstane Receptor (CAR) (AID 2282969).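 Note: activators raise reporter mRNA above DMSO so AC50 marks induction.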 To be noted: HepG2 Attagene TRANS-FACTORIAL CAR reporter. The procedure, abridged:
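HepG2 cells transiently transfected with GAL4-UAS reporter units; TRANS format reads activity of exogenous chimeric NR-Gal4 protein. After 24 h dosing, reporter mRNA quantified by RT-PCR, 6-FAM labelling and capillary electrophoresis; gain of signal fitted against DMSO.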

A short description of assay [2]: ATG_M_19_TRANS: Attagene TRANS-FACTORIAL HepG2 Assay for M19 Transcription Factor (Internal Marker) (AID 2282974). To be noted: HepG2 Attagene TRANS-FACTORIAL M19 internal marker reporter. The procedure, abridged: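 Cells: human HepG2, transiently transfected with multiplexed reporter transcription units. Exposure: 24 h. Detection: RT-PCR of reporter mRNA with capillary electrophoresis. Analysis: gain-of-signal vs DMSO.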

The nature of assay [3]: ATG_GAL4_TRANS: Attagene TRANS-FACTORIAL HepG2 Assay for GAL4 (Internal Marker) (AID 2282976). To be noted: HepG2 Attagene TRANS GAL4 internal marker reporter. The method, boiled down: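 Background-control readout: GAL4-UAS reporter transcript in transiently transfected HepG2 cells after 24 h compound exposure. Measured by RT-PCR, 6-FAM primer extension, HpaI digest and capillary electrophoresis; gain-of-signal fit versus DMSO.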

Assay [4] concerns the target Oxysterols receptor LXR-alpha (Homo sapiens) (UniProt Q13133). Kind of assay: ATG_LXRa_TRANS: Attagene TRANS-FACTORIAL HepG2 Assay for human Liver X Receptor alpha (LXRa) (AID 2282980). To be noted: HepG2 Attagene TRANS reporter, LXRa transactivation. The procedure, abridged:
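HepG2 cells transiently transfected with GAL4-UAS reporter units for chimeric NR-Gal4 proteins, exposed to chemicals for 24 h. Reporter mRNA quantified by RT-PCR and capillary electrophoresis; gain of signal fitted relative to DMSO.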

Assay [5] is described as follows: ATG_M_32_TRANS: Attagene TRANS-FACTORIAL HepG2 Assay for M32 Transcription Factor (Internal Marker) (AID 2282984). The conditions noted are these: HepG2 Attagene TRANS M32 internal marker reporter. The procedure, abridged: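 HepG2 cells transiently transfected with GAL4-UAS reporter units, dosed for 24 hours. Reporter mRNA quantified by RT-PCR, 6-FAM labelling, HpaI digestion and capillary electrophoresis; internal-marker signal fitted upward relative to DMSO.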

Assay [6] has as its target Nuclear receptor subfamily 4 group A member 2 (Homo sapiens) (UniProt P43354). Kind of assay: ATG_NURR1_TRANS: Attagene TRANS-FACTORIAL HepG2 Assay for human Nuclear Receptor Related Protein 1 (NURR1) (AID 2282985). The conditions noted are these: HepG2 Attagene TRANS reporter, mRNA readout. The method, boiled down: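 HepG2 cells transiently transfected with NURR1-Gal4 chimera and GAL4-UAS reporter units; after 24 hr compound exposure, reporter mRNA quantified by RT-PCR and capillary electrophoresis; gain of signal fitted against DMSO.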

Assay [7] addresses human Peroxisome Proliferator-activated Receptor delta (PPARd), PPARD (gene 5467) (UniProt Q03181). Kind of assay: ATG_PPARd_TRANS: Attagene TRANS-FACTORIAL HepG2 Assay for human Peroxisome Proliferator-activated Receptor delta (PPARd) (AID 2283002). The method, boiled down: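 Fluorescence from capillary electrophoresis of labelled RT-PCR reporter fragments gives the signal; DMSO sets baseline. Cells: HepG2 transiently carrying GAL4-UAS reporter units plus chimeric nuclear receptor-Gal4 proteins, exposed to chemicals for 24 h.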

Assay [8] concerns the target Peroxisome proliferator-activated receptor gamma (Homo sapiens) (UniProt P37231). Kind of assay: ATG_PPARg_TRANS: Attagene TRANS-FACTORIAL HepG2 Assay for human Peroxisome Proliferator-activated Receptor-gamma (PPARg) (AID 2283007). The method, boiled down: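 A TRANS-format multiplexed reporter assay measures activity of an exogenous chimeric NR-Gal4 protein in HepG2 cells. After 24 h of chemical exposure, reporter transcripts are amplified, fluorescently labelled and sized by capillary electrophoresis, with gain of signal scored against DMSO.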

In assay [9] the target is human RAR-related Orphan Receptor gamma (RORg), RORC (gene 6097) (UniProt P51449). Kind of assay: ATG_RORg_TRANS: Attagene TRANS-FACTORIAL HepG2 Assay for human RAR-related Orphan Receptor gamma (RORg) (AID 2283011). The procedure, abridged:
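HepG2 cells transiently transfected with GAL4-UAS reporter units and chimeric RORg-Gal4 construct; after 24 h chemical exposure, reporter mRNA measured by RT-PCR with fluorescent capillary electrophoresis, gain of signal fitted against DMSO.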

For assay [10], the target named is Retinoic acid receptor RXR-alpha (Homo sapiens) (UniProt P19793). Nature of the assay: ATG_RXRa_TRANS: Attagene TRANS-FACTORIAL HepG2 Assay for human Retinoid X Receptor alpha (RXRa) (AID 2283012). The method, boiled down:
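HepG2 cells transiently transfected with GAL4-UAS reporter units and chimeric RXRa-Gal4 protein, treated 24 h. Reporter mRNA measured by RT-PCR, fluorescent labelling, HpaI digestion and capillary electrophoresis. Induction fitted against DMSO.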

For assay [11], the target named is human Thyroid Receptor alpha (THRa1), THRA (gene 7067) (UniProt P10827). Nature of the assay: ATG_THRa1_TRANS: Attagene TRANS-FACTORIAL HepG2 Assay for human Thyroid Receptor alpha (THRa1) (AID 2283014). The method, boiled down:
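HepG2 cells transiently transfected with chimeric NR-Gal4 and GAL4-UAS reporter units, dosed 24 h. Reporter mRNA quantified by RT-PCR, fluorescent labeling, HpaI digestion and capillary electrophoresis; gain-of-signal fit versus DMSO.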

The nature of assay [12]: TOX21_p53_BLA_p4_viability: Viability Assessment in the Tox21 HCT-116 p53 Agonism Beta-lactamase Assay, Phase 4 (AID 2283597).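 Note: hits lower the luminescence signal meaning cytotoxicity.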 The procedure, abridged:
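HCT-116 p53-bla cells, 4000/well, dosed after 5 h attachment and incubated 16 h at 37 °C, 5% CO2. Viability from CellTiter-Glo ATP luminescence after 30 min at room temperature, taken after the beta-lactamase read; loss of signal indicates cytotoxicity.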

The nature of assay [13]: ACEA_ER_AUC_viability: ACEA Biosciences xCELLigence Real-Time Cell Analysis on Estrogen Receptor Agonism for Viability (AID 2283782).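 Note: continuous compound exposure with impedance area under curve over 80 h; hit means loss of impedance signal meaning reduced cell growth or viability.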 The method, boiled down: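 T47D cells preconditioned in phenol red-free RPMI with charcoal-stripped FBS, then dosed with 8-point 1:4 series from 100 uM (up to 0.5% DMSO). Impedance monitored up to ~80 h; area-under-curve loss versus DMSO taken as viability.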

Assay [14] concerns the target Estrogen-related receptor gamma (Homo sapiens) (UniProt P62508). Kind of assay: ATG_ERRg_TRANS: Attagene TRANS-FACTORIAL HepG2 Assay for human Estrogen-Related Receptor gamma (ERRg) (AID 2282977).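 Note: hits increase reporter signal over DMSO so potencies reflect activators.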 The conditions noted are these: HepG2 Attagene TRANS reporter, ERRg transactivation. The method, boiled down: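 HepG2 cells transiently transfected with multiplexed GAL4-UAS reporter units driven by chimeric NR-Gal4 proteins; 24 h exposure. Reporter mRNA quantified by RT-PCR, fluorescent labelling, HpaI digestion and capillary electrophoresis; gain of signal vs DMSO.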

The target of assay [15] is Retinoic acid receptor alpha (Homo sapiens) (UniProt P10276). Kind of assay: ATG_DR5_RAR_CIS: Attagene CIS-FACTORIAL HepG2 Assay for human Retinoic Acid Receptor Alpha (RARE), DR5 submotif (AID 2282934; active = hit-call score of the fitted dose curve at least 0.9, where 1 is the maximum; inactive = score below 0.9). To be noted: HepG2 Attagene cis-factorial RARE DR5 reporter, mRNA; actives raise or lower the signal. The procedure, abridged:
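After 24 h of chemical exposure, transiently transfected HepG2 cells were lysed for total RNA; the DR5-regulated reporter transcript was quantified via RT-PCR and capillary electrophoresis, with activity fitted bidirectionally against DMSO.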

The nature of assay [16]: CCTE_Harrill_HTTr_Viability_MCF7: CCTE's 6-hour Cell Viability Assessment for the High-Throughput Transcriptomics (HTTr) Platform, in MCF-7 cells cultured in DMEM + 10% fetal bovine serum, Harrill Lab (AID 2284010; active = hit-call score of the fitted dose curve at least 0.9, where 1 is the maximum; inactive = score below 0.9). The method, boiled down: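 MCF-7 cells in DMEM + 10% FBS, 384-well, exposed 6 h to an eight-point dilution series. Membrane integrity scored by high-content imaging of propidium iodide exclusion; bidirectional fit versus DMSO.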

The nature of assay [17]: CCTE_Harrill_HTTr_Apoptosis_MCF7: CCTE's 6-hour Apoptosis Assessment for the High-Throughput Transcriptomics (HTTr) Platform, in MCF-7 cells cultured in DMEM + 10% fetal bovine serum, Harrill Lab (AID 2284011; active = hit-call score of the fitted dose curve at least 0.9, where 1 is the maximum; inactive = score below 0.9). The procedure, abridged: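 MCF-7 cells in DMEM + 10% FBS exposed 6 h to chemicals over an eight-point dilution series. Caspase-3/7 activation imaged by high-content CellEvent Green staining; fitted bidirectionally versus DMSO.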

For assay [18], the target named is human RAR-related Orphan Receptor beta (RORb), RORB (gene 6096) (UniProt Q92753). Kind of assay: ATG_RORb_TRANS: Attagene TRANS-FACTORIAL HepG2 Assay for human RAR-related Orphan Receptor beta (RORb) (AID 2283010). The method, boiled down: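 HepG2 cells transiently transfected with GAL4-UAS reporter units expressing chimeric NR-Gal4 protein; reporter mRNA measured 24 h after dosing by RT-PCR, 6-FAM labelling and capillary electrophoresis. Gain-of-signal fitted relative to DMSO baseline.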

Results filed as inconclusive are left out. Active and inactive are the calls of the source. Rule for the calls, unless noted: active = hit-call score of the fitted dose curve at least 0.9, where 1 is the maximum; inconclusive = response in the unintended direction; inactive = score below 0.9.

Usually AC50 stands for the concentration at which the activity in the assay is half-maximal.

Retinoic acid receptor RXR-alpha (Homo sapiens), sequence (P19793 whole entry, looked up, the tested form may be a part): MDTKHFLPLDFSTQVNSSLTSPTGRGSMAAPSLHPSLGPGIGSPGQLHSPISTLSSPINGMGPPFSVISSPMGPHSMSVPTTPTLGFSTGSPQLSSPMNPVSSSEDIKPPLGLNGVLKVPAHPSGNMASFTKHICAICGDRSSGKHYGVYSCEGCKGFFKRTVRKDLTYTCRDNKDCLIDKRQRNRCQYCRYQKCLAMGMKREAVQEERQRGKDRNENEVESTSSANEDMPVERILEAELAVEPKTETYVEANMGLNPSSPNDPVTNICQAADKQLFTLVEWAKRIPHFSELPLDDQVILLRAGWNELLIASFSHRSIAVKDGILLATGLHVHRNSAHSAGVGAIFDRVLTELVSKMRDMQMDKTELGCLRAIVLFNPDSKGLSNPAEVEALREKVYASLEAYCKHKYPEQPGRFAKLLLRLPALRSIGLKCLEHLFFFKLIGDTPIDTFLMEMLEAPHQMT
human RAR-related Orphan Receptor gamma (RORg), RORC (gene 6097), sequence (P51449 whole entry, looked up, the tested form may be a part): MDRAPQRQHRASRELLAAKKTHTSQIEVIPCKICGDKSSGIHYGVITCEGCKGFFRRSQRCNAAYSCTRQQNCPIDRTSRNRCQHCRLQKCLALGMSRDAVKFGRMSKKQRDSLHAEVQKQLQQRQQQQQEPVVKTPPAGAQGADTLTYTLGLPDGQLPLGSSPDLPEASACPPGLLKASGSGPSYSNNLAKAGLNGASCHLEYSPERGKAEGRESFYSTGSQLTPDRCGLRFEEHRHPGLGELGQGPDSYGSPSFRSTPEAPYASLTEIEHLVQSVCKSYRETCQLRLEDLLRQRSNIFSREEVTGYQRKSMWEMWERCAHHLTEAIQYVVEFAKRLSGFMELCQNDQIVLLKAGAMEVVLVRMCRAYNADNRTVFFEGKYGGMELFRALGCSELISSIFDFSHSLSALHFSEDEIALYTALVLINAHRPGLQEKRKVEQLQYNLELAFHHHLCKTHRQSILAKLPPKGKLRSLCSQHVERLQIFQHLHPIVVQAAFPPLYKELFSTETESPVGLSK
Nuclear receptor subfamily 1 group I member 3 (Homo sapiens), sequence (Q14994 whole entry, looked up, the tested form may be a part): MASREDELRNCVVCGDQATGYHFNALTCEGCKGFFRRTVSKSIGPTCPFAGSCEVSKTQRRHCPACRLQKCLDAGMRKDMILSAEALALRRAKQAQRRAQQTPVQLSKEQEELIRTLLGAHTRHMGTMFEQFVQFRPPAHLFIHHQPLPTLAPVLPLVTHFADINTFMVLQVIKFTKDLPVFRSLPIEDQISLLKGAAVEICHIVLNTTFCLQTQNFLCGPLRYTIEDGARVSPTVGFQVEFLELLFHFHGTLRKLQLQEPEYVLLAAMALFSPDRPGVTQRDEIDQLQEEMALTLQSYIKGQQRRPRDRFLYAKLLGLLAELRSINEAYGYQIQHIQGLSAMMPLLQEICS
Estrogen-related receptor gamma (Homo sapiens), sequence (P62508 whole entry, looked up, the tested form may be a part): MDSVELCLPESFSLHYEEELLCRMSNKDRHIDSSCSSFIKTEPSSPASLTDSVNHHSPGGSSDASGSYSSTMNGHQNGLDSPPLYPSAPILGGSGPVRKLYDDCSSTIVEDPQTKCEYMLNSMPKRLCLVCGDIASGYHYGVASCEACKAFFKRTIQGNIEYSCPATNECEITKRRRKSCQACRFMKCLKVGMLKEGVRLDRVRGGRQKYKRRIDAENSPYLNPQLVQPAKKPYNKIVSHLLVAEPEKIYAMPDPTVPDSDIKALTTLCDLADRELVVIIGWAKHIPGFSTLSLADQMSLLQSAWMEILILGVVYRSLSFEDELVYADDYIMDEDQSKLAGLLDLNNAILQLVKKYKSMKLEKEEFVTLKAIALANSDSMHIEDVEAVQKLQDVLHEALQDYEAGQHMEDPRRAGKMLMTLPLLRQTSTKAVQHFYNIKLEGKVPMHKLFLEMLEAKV
Peroxisome proliferator-activated receptor gamma (Homo sapiens), sequence (P37231 whole entry, looked up, the tested form may be a part): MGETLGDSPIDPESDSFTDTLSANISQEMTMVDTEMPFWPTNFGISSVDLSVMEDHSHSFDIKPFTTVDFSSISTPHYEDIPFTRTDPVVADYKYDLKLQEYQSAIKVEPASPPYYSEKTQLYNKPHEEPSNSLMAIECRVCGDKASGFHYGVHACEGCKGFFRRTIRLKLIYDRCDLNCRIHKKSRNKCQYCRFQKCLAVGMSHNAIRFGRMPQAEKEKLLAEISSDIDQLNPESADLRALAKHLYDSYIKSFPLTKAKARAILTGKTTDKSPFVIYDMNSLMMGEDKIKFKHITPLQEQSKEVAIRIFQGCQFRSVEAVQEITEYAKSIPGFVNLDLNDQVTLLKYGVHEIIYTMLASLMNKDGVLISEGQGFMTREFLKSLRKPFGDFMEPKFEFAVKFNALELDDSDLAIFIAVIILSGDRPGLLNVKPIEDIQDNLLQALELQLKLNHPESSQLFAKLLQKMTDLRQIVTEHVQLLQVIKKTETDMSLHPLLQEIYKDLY
Oxysterols receptor LXR-alpha (Homo sapiens), sequence (Q13133 whole entry, looked up, the tested form may be a part): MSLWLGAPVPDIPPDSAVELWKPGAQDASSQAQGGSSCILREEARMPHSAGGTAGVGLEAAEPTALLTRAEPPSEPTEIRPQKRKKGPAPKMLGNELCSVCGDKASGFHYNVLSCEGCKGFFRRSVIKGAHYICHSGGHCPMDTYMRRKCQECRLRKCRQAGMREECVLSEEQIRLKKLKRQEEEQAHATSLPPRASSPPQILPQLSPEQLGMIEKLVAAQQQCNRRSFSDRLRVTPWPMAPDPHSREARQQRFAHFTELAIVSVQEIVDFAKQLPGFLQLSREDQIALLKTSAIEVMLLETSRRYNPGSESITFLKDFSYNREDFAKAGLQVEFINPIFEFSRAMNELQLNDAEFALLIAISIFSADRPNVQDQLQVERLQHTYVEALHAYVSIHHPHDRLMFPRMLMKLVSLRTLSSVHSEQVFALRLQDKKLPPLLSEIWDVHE
Nuclear receptor subfamily 4 group A member 2 (Homo sapiens), sequence (P43354 whole entry, looked up, the tested form may be a part): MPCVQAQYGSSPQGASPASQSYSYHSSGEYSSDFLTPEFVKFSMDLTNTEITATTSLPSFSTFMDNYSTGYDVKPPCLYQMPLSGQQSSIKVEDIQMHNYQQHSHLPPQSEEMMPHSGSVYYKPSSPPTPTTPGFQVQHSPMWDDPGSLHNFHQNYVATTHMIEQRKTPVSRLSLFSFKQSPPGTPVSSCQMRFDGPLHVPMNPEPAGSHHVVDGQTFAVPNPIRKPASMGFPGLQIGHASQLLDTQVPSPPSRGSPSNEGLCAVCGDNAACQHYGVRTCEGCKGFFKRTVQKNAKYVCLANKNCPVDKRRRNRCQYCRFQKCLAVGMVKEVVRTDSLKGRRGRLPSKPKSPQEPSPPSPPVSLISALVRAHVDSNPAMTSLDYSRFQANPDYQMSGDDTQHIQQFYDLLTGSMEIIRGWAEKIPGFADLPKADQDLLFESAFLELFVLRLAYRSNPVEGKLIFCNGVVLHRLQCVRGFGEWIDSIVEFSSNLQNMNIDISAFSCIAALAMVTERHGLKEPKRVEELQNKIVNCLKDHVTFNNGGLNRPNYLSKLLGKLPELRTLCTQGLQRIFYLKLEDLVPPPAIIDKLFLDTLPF
human Thyroid Receptor alpha (THRa1), THRA (gene 7067), sequence (P10827 whole entry, looked up, the tested form may be a part): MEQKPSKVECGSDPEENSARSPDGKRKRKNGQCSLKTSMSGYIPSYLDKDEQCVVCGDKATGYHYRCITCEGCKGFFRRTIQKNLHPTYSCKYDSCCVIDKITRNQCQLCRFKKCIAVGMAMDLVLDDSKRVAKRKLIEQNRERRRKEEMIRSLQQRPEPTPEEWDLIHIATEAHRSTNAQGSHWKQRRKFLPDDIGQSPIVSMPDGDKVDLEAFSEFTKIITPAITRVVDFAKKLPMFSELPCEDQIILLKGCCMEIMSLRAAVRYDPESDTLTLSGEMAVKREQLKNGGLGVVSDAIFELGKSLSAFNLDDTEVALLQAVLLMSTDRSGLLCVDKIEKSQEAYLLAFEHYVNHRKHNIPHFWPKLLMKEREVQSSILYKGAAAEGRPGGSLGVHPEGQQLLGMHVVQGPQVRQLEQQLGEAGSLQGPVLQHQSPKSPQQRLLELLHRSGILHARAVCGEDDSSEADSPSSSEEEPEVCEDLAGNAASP
human Peroxisome Proliferator-activated Receptor delta (PPARd), PPARD (gene 5467), sequence (Q03181 whole entry, looked up, the tested form may be a part): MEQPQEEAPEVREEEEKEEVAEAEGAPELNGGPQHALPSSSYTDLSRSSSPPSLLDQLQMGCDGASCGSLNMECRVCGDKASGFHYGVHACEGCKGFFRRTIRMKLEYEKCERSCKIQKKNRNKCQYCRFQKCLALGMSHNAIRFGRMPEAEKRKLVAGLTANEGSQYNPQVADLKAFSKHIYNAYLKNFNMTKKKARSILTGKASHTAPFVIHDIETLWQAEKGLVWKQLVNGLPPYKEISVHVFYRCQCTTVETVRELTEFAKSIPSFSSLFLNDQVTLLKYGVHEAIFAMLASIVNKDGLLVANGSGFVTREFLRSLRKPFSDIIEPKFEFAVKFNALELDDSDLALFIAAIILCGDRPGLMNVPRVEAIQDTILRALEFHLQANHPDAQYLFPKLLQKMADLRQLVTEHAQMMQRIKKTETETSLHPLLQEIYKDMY
Retinoic acid receptor alpha (Homo sapiens), sequence (P10276 whole entry, looked up): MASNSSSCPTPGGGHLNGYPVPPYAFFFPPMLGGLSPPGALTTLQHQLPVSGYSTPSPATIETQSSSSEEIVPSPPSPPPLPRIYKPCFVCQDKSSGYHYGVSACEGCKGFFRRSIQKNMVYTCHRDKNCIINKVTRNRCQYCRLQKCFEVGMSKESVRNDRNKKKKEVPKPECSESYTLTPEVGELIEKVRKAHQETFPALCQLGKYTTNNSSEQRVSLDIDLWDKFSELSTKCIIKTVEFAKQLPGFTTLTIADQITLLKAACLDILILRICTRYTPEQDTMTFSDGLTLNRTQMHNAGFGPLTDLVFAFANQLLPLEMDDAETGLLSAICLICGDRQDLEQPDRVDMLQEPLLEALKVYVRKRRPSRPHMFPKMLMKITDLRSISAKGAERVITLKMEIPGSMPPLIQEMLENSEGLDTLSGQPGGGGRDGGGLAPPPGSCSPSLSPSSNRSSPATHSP

As for `COCCCN`, the molecule was classed as inactive in assay [1], in [2], in [3], in [4], in assay [5] and in assay [6]. Moreover, the call in assay [7], in assay [8], in assay [9], in assay [10], in [11] and in assay [12] was inactive. Moreover, the molecule was called inactive in assay [13].
For the molecule `CN(C)N=Nc1ccccc1`, the call in assay [2], in assay [3], in assay [14], in [4], in assay [6] and in assay [7] was inactive. Moreover, the molecule was called inactive in assay [9], in assay [10], in [11] and in [12].
As for `CCC(C)=NO`, the molecule was classed as inactive in assay [15], in assay [1], in assay [2], in assay [9], in [11] and in [13]. In addition, the outcome in assay [16] and in [17] was inactive.
For `O=C(c1ccccc1)c1ccccc1O`, the molecule was classed as inactive in assay [15], in assay [1], in [14], in [5], in assay [8] and in assay [10]. The AC50 in assay [13] is 76.9 µM (active).
Regarding `CN(C)Cc1cc(C(C)(C)C)c(O)c(C(C)(C)C)c1`, the call in assay [15], in assay [2], in assay [14], in assay [4], in assay [7] and in assay [8] was inactive. The result in [12] was inactive. The concentration at half-maximal activity (AC50) in assay [6] was 29.1 µM (active); in assay [10], 22.9 µM (active).
As for `O=C(C(=O)c1ccccc1)c1ccccc1`, the molecule was called inactive in assay [1], in assay [2], in [14], in assay [11], in [16] and in [17].
As for `O=C(O)Cc1c[nH]c2ccccc12`, the result in assay [1], in [2], in assay [3], in assay [14], in assay [4] and in [6] was inactive. For the same molecule, the outcome in assay [10], in assay [11], in [12], in assay [13], in assay [16] and in assay [17] was inactive.
For the molecule `CCCCCCCCCC/C=C/C1CC(=O)OC1=O` (centres undefined), the outcome in [2], in assay [4], in assay [6], in assay [7], in assay [9] and in [12] was inactive. In addition, the AC50 in assay [13] is 64.1 µM (active).
In the case of `COC(OC)C(C)c1ccccc1` (centres undefined), the outcome in assay [15], in assay [3], in [5], in assay [7], in assay [9] and in [10] was inactive. Also, the molecule was classed as inactive in assay [11] and in assay [12]. Moreover, in assay [13], the AC50 was 20.7 µM (active).
With `CCCCCC1CCCC(=O)O1` (centres undefined), the outcome in assay [15], in assay [1], in [2], in assay [3], in assay [14] and in [4] was inactive. Besides, the molecule was classed as inactive in assay [5], in assay [7], in assay [8], in assay [10], in [12] and in assay [13].
Consider `O=S(=O)(O)c1cccc2ccccc12`, for which the outcome in [14], in assay [7], in assay [8], in assay [9], in assay [10] and in assay [11] was inactive. The outcome in assay [13] was inactive.
For `CC(=O)c1nccs1`, the molecule was called inactive in assay [15], in assay [1], in assay [2], in assay [4], in [8] and in assay [11].
As for `O=[N+]([O-])c1ccccc1C(F)(F)F`, the molecule was classed as inactive in assay [15], in [1], in assay [2], in assay [3], in assay [14] and in [8]. The molecule was called inactive in [18], in assay [9] and in assay [12].
As for `O=C(CC(C(=O)OC1CCCCC1)S(=O)(=O)O)OC1CCCCC1` (centres undefined), the result in [15], in [1], in assay [2], in [3], in assay [14] and in assay [4] was inactive. Moreover, the outcome in [9] and in assay [11] was inactive. Besides, in assay [8], the AC50 is 47.7 µM (active).
